# Records with an inconclusive call do not appear. A call without a number means that no potency is given here. Values without a mark were called inactive. Activity calls are given as the source filed them. Calls follow the shape of the dose curve; as a rule, active = well fitted inhibition curve with a large enough effect; inconclusive = small, poorly fitted or top-dose-only effect; inactive = no such curve, though single readings can be large or run the other way.
# System: Zika virus NS2B-NS3 protease (unlinked complex)
# Assay: Primary screen GU Rhodamine qHTS for Zika virus inhibitors: Unlinked NS2B-NS3 protease assay (AID 1347159); also: nearly all actives have a fitted effect of over 60% in size
# Conditions: Recombinant ZIKV NS2B-NS3 protease, Rhodamine110 substrate fluorescence; series mostly up to 107 µM
# Source text: Avindra Nath, Ph.D., National Institute of Neurological Disorders and Stroke (NINDS), Bethesda, MD
# Radhakrishnan Padmanabhan, Ph.D., Georgetown University (GU), Washington D.C.
# Zika Virus causes congenital defects, including microcephaly and is associated with Guillain-Barre syndrome, eningoencephalitis and myelitis in infected adult. […] Using a target-based approach, we hope to establish a screening paradigm to uncover novel, cell-active NS2B-NS3 protease (Zika Virus) specific inhibitors from NCATS' collection of small molecules using qHTS.
# Four assay panel was created to identify potential Zika Virus inhibitors. Namely, (1) GU unlinked NS2B-NS3 AMC tagged protease qHTS, (2) GU unlinked NS2B-NS3 Rhodamine tagged protease qHTS, (3) NINDS linked NS2B-NS3 AMC tagged protease qHTS, (4) NINDS linked NS2B-NS3 Rhodamine tagged protease qHTS. Active compounds were re-acquired and re-screened to confirm inhibition. Inhibitors were further screened against various confirmatory and counterscreens in dose response format.
# Early Translation Branch (ETB)
# National Center for Advancing Translational Sciences (NCATS), Rockville, MD
# National Institute of Health (NIH), Bethesda, Maryland
# Padmanabhan lab provided the NS2B hydrophilic domain and NS3 protease domain in a noncovalent complex used for the unlinked assay. Control compound aprotinin is obtained from Thermo Scientific (#78432; Waltham, Massachusetts). Rhodamine110 substrate ([N-Cbz]-Nle-Lys-Arg-Arg-Rhod110-Arg-Arg-Lys-Nle-[N-Cbz]) was purchased from either Genscript or Bachem.
# 1536-well Protease (Rhodamine110 Substrate) Assay:
# Briefly, 3 microL of enzyme (25 nM final concentration), in assay buffer (10 mM Tris-HCl pH 8.0 with 0.01% Tween 20) were dispensed into a 1,536-well solid-bottom black plate (Greiner Bio One, Monroe, NC). Twenty-three nL of compounds (final concentration range 7.28 nM to 114 microM) or control Aprotinin (final concentration range 3.47 nM to 114 microM) were transferred via Wako Pin-tool (Wako Automation, Richmond, VA). Samples were incubated (room temperature, protected from light) for 15 minutes followed by a 1 microL Rhodamine110 substrate addition (1.5 microM final concentration). Plates were then immediately read on a ViewLux High-throughput CCD imager (PerkinElmer, Waltham, MA) equipped with FITC fluorescence optics (480(20) nm excitation, 540(25) nm emission), then incubated (room temperature, protected from light) for 15 minutes (~15% conversion). The change in fluorescence intensity over the 15-minute reaction period was normalized against no-inhibitor and no-enzyme controls and the resulting percent inhibition data were fitted to a 4-parameter Hill equation. Aprotinin was used as intraplate control.
# Potency is read from the fitted curve at half-maximal effect.
Structure (SMILES),Potency,"activity change, negative = inhibition"
COc1cc(Oc2ccnc3cc(OC)c(OC)cc23)ccc1NC(=O)NC(C)c1nccs1 (stereo not given),inactive,
Cn1cnc2c(F)c(Nc3ccc(Br)cc3Cl)c(C(=O)NOCCO)cc21,inactive,
CCOc1cc(C(=O)Nc2ccc(Cl)c(-c3nc4ccccc4[nH]3)c2)cc(OCC)c1OCC,inactive,
Cc1ccnc(NS(=O)(=O)c2ccc(NC(=O)Nc3ccc(S(=O)(=O)Nc4nccc(C)n4)cc3)cc2)n1,inactive,
CCOc1ccn(-c2ccc(F)cc2)c(=O)c1C(=O)Nc1ccc(Oc2ccnc(N)c2Cl)c(F)c1,inactive,
Cc1csc(NC(=O)c2sc3nc4c(c(C(F)(F)F)c3c2N)CCC4)n1,inactive,
COc1nc(-c2ccc3c(c2)OCO3)n(-c2ccc(NC(=O)CSc3ccccc3)cc2)n1,inactive,
Cc1cc(SCc2sc(-c3ccc(C(F)(F)F)cc3)nc2C)ccc1OCC(=O)O,3.55 µM (active),
CNC(=O)c1ccc(C)c(-n2c(C)cc(OCc3ccc(F)cc3F)c(Br)c2=O)c1,inactive,
CN(C)c1ccc(C2Nc3ccc4ccccc4c3C3=C2C(=O)CC(C)(C)C3)cc1Br (stereo not given),inactive,
O=c1[nH]c(-c2ccc(C(F)(F)F)cc2)nc2c1CSCC2,inactive,
CCN(CC)CCCC(C)Nc1ccnc2cc(Cl)ccc12 (stereo not given),,52.4% [at 19.1 µM]
COc1ccccc1[C@H](c1cccc2ccccc12)[C@@](C)(C#N)C(=O)N1CCC(c2cccc(C(F)(F)F)c2)CC1,inactive,
CC1(C)CNc2cc(NC(=O)c3cccnc3NCc3ccncc3)ccc21,inactive,
CCC(C)n1ncn(-c2ccc(N3CCN(c4ccc(OC[C@H]5CO[C@](Cn6cncn6)(c6ccc(Cl)cc6Cl)O5)cc4)CC3)cc2)c1=O (stereo not given in full),inactive,
COc1c(Cl)cc2c([nH]c3cnccc32)c1NC(=O)c1cccnc1C,inactive,
CCc1cc(Nc2nccc(-c3c(-c4ccc(OC)c(C(=O)Nc5c(F)cccc5F)c4)nc4ccccn34)n2)c(OC)cc1N1CCC(N2CCN(S(C)(=O)=O)CC2)CC1,inactive,
CC(C)(Sc1ccc(CCN(CCCCC2CCCCC2)C(=O)NC2CCCCC2)cc1)C(=O)O,3.55 µM (active),
COc1ccc(CCN2CCN(CCCc3ccccc3)CC2)cc1OC,inactive,
CCCc1nn(C)c2c(=O)[nH]c(-c3cc(S(=O)(=O)N4CCN(C)CC4)ccc3OCC)nc12,inactive,

Structure (SMILES),Potency,"activity change, negative = inhibition"
CS(=O)(=O)c1cccc(CNc2nc(Nc3ccc4c(c3)CCC(=O)N4)ncc2C(F)(F)F)c1,inactive,
CN(C)C(=O)c1ccc(S(=O)(=O)c2ccc(NC(=O)[C@@](C)(O)C(F)(F)F)c(Cl)c2)cc1,inactive,
Cc1cc(Nc2nc(N[C@@H](C)c3ncc(F)cn3)ncc2Cl)n[nH]1,inactive,
COc1cccc2cc(-c3nc(C4CCC(C(=O)O)CC4)n4ncnc(N)c34)[nH]c12 (stereo not given),inactive,
N#CC[C@H](C1CCCC1)n1cc(-c2ncnc3[nH]ccc23)cn1,inactive,
OCCn1cc(-c2cnc3nnn(Cc4ccc5ncccc5c4)c3n2)cn1,50.1 µM (active),
O=C(Nc1ccc(F)c(C(F)(F)F)c1)Nc1nnc(-c2ccncc2)s1,8.91 µM (active),
Cc1cnc(Nc2ccc(OCCN3CCCC3)cc2)nc1Nc1cccc(S(=O)(=O)NC(C)(C)C)c1,inactive,
CCc1cncnc1N1CCN(Cc2nc3ccc(C(F)(F)F)cc3[nH]2)CC1,inactive,
CS(=O)(=O)c1ccc(C(=O)Nc2ccc(Cl)c(-c3ccccn3)c2)c(Cl)c1,inactive,
S=C(NCc1ccc2c(c1)OCO2)N1CCN(c2ncnc3c2oc2ccccc23)CC1,inactive,
COc1cc(Nc2ncc3c(n2)-c2ccc(Cl)cc2C(c2c(F)cccc2OC)=NC3)ccc1C(=O)O,20 µM (active),
O=C(NOC[C@H](O)CO)c1ccc(F)c(F)c1Nc1ccc(I)cc1F,22.4 µM (active),
CC(C)(N)C(=O)N[C@H](COCc1ccccc1)C(=O)N1CCC2(CC1)CN(S(C)(=O)=O)c1ccccc12,inactive,
CC(C)OC(=O)C1=CN(C(=O)c2ccc(F)c(F)c2)CC(C)(C)c2c1[nH]c1ccccc21,inactive,
Cn1cc(-c2ccc3nnc(C(F)(F)c4ccc5ncccc5c4)n3n2)cn1,inactive,
CN(C(=O)c1ccc(F)cc1C(F)(F)F)C1CCN(c2nnc(-c3ccnn3C)c3ccccc23)CC1,inactive,
CC1(C)Cc2c(-c3ccccc3)c(-c3ccc(Cl)cc3)c(CC(=O)O)n2C1,10 µM (active),
C[C@@H]1CN(Cc2ccc(F)cc2)[C@@H](C)CN1C(=O)c1cc2c(C(=O)C(=O)N(C)C)cn(C)c2cc1Cl,inactive,
O=C1CCCC2=C1C(c1[nH]ncc1Cl)N=C(Nc1nc3ccccc3o1)N2 (stereo not given),inactive,

# From PubChem BioAssay (NCATS)
